Screens deposited in PubChem BioAssay by Broad Institute.
RAD52 anneal inh: blocks human RAD52 DNA annealing. AID 651710. inhibition, % at 18.7 µM. P43351. 360,000 tested, 0.46% active. recombinant RAD52 DNA annealing, FRET fluorescence;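 active = every replicate showing at least 50% inhibition; inconclusive = mean inhibition at least 50% but not in every replicate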
GSIS activator: primary screen for activators of insulin secretion dependent on glucose, INS-1E cells, GLuc reporter luminescence | INS-1E GLuc reporter insulin secretion, 2-3 h | activation, % at 16.6 µM | 370,000 tested, 0.61% active | AID 743287;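 active = lowest replicate activation of at least 40%, so every replicate reaches that level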;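 also: 0% = median of neutral control wells and 100% = median of IBMX positive control wells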
dFosB act-1: mouse delta FosB homodimer activation. activation, % at 25 µM. P13346. 340,000 tested, 0.99% active. purified delta FosB, TAMRA-CDK5 oligo fluorescence polarization; percent of positive-control signal above neutral wells;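 active = mean activation above about 17%, with every replicate also reaching it, limit read from the data, passing the limit was not always enough; inconclusive = only one of the two conditions met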
DENV2 CPE rescue: DENV2-induced cell death inhibition; DENV2-infected cells, cytopathic effect rescue, plate reader; CPE inhibition, % at 9.99 µM; 350,000 tested, 1.7% active; in the data active = CPE inhibition above about 20%, passing the limit was not always enough; inconclusive = no clear call, values can overlap the other calls; tested in BHK-21 cells;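 also: 0% = median of neutral control wells and 100% = median of positive control wells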
RAD54 branch: blocks human RAD54 Holliday junction branch migration | Q92698 | FAM/BHQ fluorescence | inhibition, % at 10.4 µM | 360,000 tested, 0.14% active;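 active = mean normalized replicate activity at least 40 and at least half of replicates scoring 40 or more; inconclusive = only one of the two criteria met; inactive = mean below 40 and under half of replicates reaching 40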;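 also: 0% = median of neutral control wells and 100% = median of positive control wells; inhibitors cause a drop in the FAM fluorescence signal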
Target sequence (Q92698 whole entry, looked up): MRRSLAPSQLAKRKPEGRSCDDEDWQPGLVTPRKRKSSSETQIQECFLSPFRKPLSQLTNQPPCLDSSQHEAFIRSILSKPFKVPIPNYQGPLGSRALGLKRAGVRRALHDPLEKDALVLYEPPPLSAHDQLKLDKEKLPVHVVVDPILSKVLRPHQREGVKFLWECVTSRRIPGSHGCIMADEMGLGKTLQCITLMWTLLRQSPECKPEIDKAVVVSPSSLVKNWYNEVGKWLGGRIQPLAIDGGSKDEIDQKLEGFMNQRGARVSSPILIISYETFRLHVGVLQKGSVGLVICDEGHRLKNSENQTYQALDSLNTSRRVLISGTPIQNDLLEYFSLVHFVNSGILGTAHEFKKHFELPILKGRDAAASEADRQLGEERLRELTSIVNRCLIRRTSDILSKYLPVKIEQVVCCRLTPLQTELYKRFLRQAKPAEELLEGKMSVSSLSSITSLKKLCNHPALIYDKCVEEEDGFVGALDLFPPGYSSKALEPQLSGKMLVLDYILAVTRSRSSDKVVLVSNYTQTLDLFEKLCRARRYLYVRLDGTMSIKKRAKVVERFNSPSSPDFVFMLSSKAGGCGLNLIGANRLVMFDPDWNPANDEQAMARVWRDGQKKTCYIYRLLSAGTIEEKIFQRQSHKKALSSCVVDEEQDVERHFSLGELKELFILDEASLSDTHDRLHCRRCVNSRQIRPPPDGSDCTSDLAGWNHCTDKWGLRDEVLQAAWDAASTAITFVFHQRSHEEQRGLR
AF4-AF9 inh: inhibitors of human MLL-AF4/AF9 interaction; AlphaScreen, biotin-AF4 peptide binding to FLAG-AF9; inhibition, % at 10 µM; P42568; 350,000 tested, 0.47% active;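 active = every replicate reaching a set inhibition limit, whatever the replicate mean, cut at about 25% in these data; inconclusive = mean inhibition reaches that limit but some replicates miss it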;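 also: 0% = plate neutral control median and 100% = total signal loss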
dFosB act-2: delta FosB (mouse) homodimer activation; activation, % at 24.9 µM; purified delta FosB, TAMRA-CDK5 oligo fluorescence polarization; normalised: neutral wells 0, positive control 100; 2,400 tested, under 10 active; shares compounds with dFosB act-1;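 active = highest replicate activation at or above 34% and every replicate reaching that threshold; inconclusive = meets only one of the two criteria; inactive = meets neither criterion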;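 also: higher polarization means more probe DNA bound by delta FosB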
An asterisk follows results filed as active; ? = inconclusive; / = not tested or not shown. Rows were chosen to be rich in hits. Some 3.1% of all compounds tested hit in one or more screens of this group.

SMILES	RAD52 anneal inh	GSIS activator	dFosB act-1	DENV2 CPE rescue	RAD54 branch	AF4-AF9 inh	dFosB act-2
O=C(Cn1nc(-c2ccccc2)ccc1=O)Nc1ccc(NC(=O)c2ccccn2)cc1	-9	12	25*	8	-12	-13	0
O=C(COC(=O)c1cc(=O)[nH]c2ccccc12)Nc1nc(-c2ccccc2)cs1	-8	/	55*	0	8	-4	4
CS(=O)(=O)c1ccc(Cl)c(NC(=O)Cc2c(Cl)cccc2Cl)c1	-13	-8	41*	-2	11	-2	5
C[C@@H]1CCCCO[C@H](CN(C)Cc2ccc3c(c2)OCO3)[C@H](C)CN([C@H](C)CO)C(=O)c2cc(NS(=O)(=O)c3ccccc3)ccc2O1	20	-26	/	-4	-3	12	/
COCCNC(=O)C1(C)CCN(C(=O)c2ccc3c(c2)C(C)(C)CCC3(C)C)C1 (stereo not drawn)	-5	-2	/	-3	-22	-5	/
C/C(=N\Nc1nc2ccccc2[nH]1)c1ccc([N+](=O)[O-])cc1	-13	21	21*	-1	-4	-10	2
Cc1ccccc1OCC(=O)N/N=C/c1ccncc1	/	21	3	/	/	/	/
COc1ccccc1NC(=O)NNC(=O)COc1ccc2ccccc2c1	0	13	21*	2	2	-3	2
Cc1ccc(-n2cc(CNCCn3nc(C)cc3C)c(-c3ccc(F)cc3)n2)cc1	-74	-33	-2	-5	5	4	/
Cc1nc(-c2ccc(NC(=O)c3ccc(Br)o3)cc2)cs1	-20	22	26*	6	-5	1	0
C[C@@H]1CCCCO[C@H](CN(C)S(=O)(=O)c2cn(C)cn2)[C@@H](C)CN([C@H](C)CO)C(=O)c2cc(NC(=O)Nc3ccc(C(F)(F)F)cc3)ccc2O1	/	2	/	12	-1	/	/
CCOC(=O)N1CCN(S(=O)(=O)c2ccc(C(=O)Nc3nc4ccccc4s3)cc2)CC1	-9	12	23*	17	7	-33	0
O=C(CN1CCCC1)Nc1cc(C(F)(F)F)ccc1Cl	4	-2	3	/	/	-4	/
O=C(Cn1cnc2sc(-c3ccccc3)cc2c1=O)NCCc1ccccc1	-15	-1	53*	/	-3	/	2
CC(=O)N(C)C[C@H]1Oc2ncc(C#Cc3ccccc3F)cc2C(=O)N([C@@H](C)CO)C[C@H]1C	9	16	/	8	2	1	/
COc1ccc(N2CCN(c3cc(C)c4cccc(C)c4n3)CC2)cc1	4	8	/	2	5	2	/
COc1ccc(NS(=O)(=O)c2cccc(C(=O)NN=Cc3ccc(OC)cc3OC)c2)cc1	-5	-16	26*	-1	-3	-2	0
O=C(N[C@@H]1CC[C@@H](CCn2cc(-c3ccccc3F)nn2)O[C@H]1CO)c1ccc2c(c1)OCO2	6	0	/	0	-3	-21	/
COc1ccc(-n2c3c(c(=O)[nH]c2=O)C(NC(C)=O)(C(F)(F)F)C(=O)N3)cc1 (stereo not drawn)	-14	2	-8	3	-1	2	/
CCCNc1c(NS(=O)(=O)c2ccc(C3CCCCC3)cc2)c(=O)oc2ccccc12	/	/	82*	/	-1	/	1
OC1CCCC1NCc1ccnc2cc(Cl)ccc12 (stereo not drawn)	-3	13	-2	1	5	5	/
CN(C[C@H]1N[C@@H](CO)[C@@H]1c1ccc(C2=CCCC2)cc1)C(=O)c1ccccn1	-38	4	/	19	2	0	/
Cc1ccc(CNC(=O)CSc2nc3ccccc3c(=O)n2CC2CCCO2)cc1 (stereo not drawn)	-28	1	-13	-5	-4	-2	/
CC(C)c1ccc2[nH]c3nc(SCC(=O)NC4CC4)nnc3c2c1	-21	-9	30*	1	/	1	0
COc1ccc(C(C)(O)c2nc(-c3ccccc3C)cs2)cc1 (stereo not drawn)	-4	-24	/	8	-6	-1	/
COc1ccc(NC(=O)C2CC(=O)N/C(=N/N=C/c3ccco3)S2)cc1 (stereo not drawn)	-11	-2	/	1	7	1	/
Cc1cccc(C)c1NC(=O)COC(=O)c1cc(=O)[nH]c2ccccc12	-15	3	42*	?	3	-3	3
CCOC(=O)N1CCN(S(=O)(=O)c2ccc(C(=O)N(CCCN(C)C)c3nc4ccc(CC)cc4s3)cc2)CC1	8	-46	32*	-10	-1	6	1
